The source of these data is paper PMC11006913.

Experiment in all cases: PBM; 200 nM protein, PBS
Common to all, as to conditions: dsDNA, one strand shown

For experiment [1], the target named is HESX1 (Homo sapiens, UniProt Q9UBX0 95-180, R165K).
Experiment [2] addresses SHOX (Homo sapiens, UniProt O15266 103-189).
The target in a further experiment is ALX4 (Homo sapiens, UniProt Q9H161 200-286, Q225E).
The target in experiment [3] is HESX1 (Homo sapiens, UniProt Q9UBX0 95-180).
The target in another experiment is MSX2 (Homo sapiens, UniProt P35548 130-214, R199I).
Sequence of MSX2 (P35548 130-214 R199I): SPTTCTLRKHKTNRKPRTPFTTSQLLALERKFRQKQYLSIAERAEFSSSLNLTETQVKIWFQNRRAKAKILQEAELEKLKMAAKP
For experiment [4], the target named is ALX1 (Homo sapiens, UniProt Q15699 118-204, L144V).
Sequence of ALX1 (Homo sapiens, UniProt Q15699 118-204, L144V) (Q15699 118-204 L144V): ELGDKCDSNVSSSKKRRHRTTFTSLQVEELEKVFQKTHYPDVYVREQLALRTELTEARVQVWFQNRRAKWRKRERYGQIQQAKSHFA
In experiment [5] the target is ALX3 (Homo sapiens, UniProt O95076 139-225, N203Q).
Sequence of ALX3 (Homo sapiens, UniProt O95076 139-225, N203Q) (O95076 139-225 N203Q): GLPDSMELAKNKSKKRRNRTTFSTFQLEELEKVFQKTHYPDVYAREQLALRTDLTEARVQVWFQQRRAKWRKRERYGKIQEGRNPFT
In experiment [6] the target is SHOX (Homo sapiens, UniProt O15266 103-189, R173C).
Sequence of SHOX (Homo sapiens, UniProt O15266 103-189, R173C) (O15266 103-189 R173C): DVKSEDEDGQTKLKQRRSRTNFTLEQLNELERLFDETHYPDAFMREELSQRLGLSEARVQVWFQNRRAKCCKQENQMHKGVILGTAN
Experiment [7] addresses ALX1 (Homo sapiens, UniProt Q15699 118-204, L144R).
Experiment [8] has as its target ALX3 (Homo sapiens, UniProt O95076 139-225).
The target of experiment [9] is PROP1 (Homo sapiens, UniProt O75360 56-141).
Sequence of PROP1 (Homo sapiens, UniProt O75360 56-141) (O75360 56-141): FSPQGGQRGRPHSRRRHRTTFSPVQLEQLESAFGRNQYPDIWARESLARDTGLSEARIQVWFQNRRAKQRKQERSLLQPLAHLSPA
The target of experiment [10] is HESX1 (Homo sapiens, UniProt Q9UBX0 95-180, R109Q).
Sequence of HESX1 (Homo sapiens, UniProt Q9UBX0 95-180, R109Q) (Q9UBX0 95-180 R109Q): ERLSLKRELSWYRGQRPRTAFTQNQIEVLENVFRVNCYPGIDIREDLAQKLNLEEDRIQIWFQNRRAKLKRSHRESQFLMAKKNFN
Experiment [11] addresses PROP1 (Homo sapiens, UniProt O75360 56-141, R99H).
Experiment [12] deals with ALX3 (Homo sapiens, UniProt O95076 139-225, L168Q).
Sequence of ALX3 (Homo sapiens, UniProt O95076 139-225, L168Q) (O95076 139-225 L168Q): as the sequence (O95076 139-225 N203Q) above, with L30Q, Q65N counted along it
Experiment [13] has as its target HESX1 (Homo sapiens, UniProt Q9UBX0 95-180, P111T).
The target of experiment [14] is ALX3 (Homo sapiens, UniProt O95076 139-225, L168V).
Sequence of ALX3 (Homo sapiens, UniProt O95076 139-225, L168V) (O95076 139-225 L168V): as the sequence (O95076 139-225 N203Q) above, with L30V, Q65N counted along it
Experiment [15] concerns the target PROP1 (Homo sapiens, UniProt O75360 56-141, F88S).
Experiment [16] concerns the target HESX1 (Homo sapiens, UniProt Q9UBX0 95-180, F115L).
For experiment [17], the target named is ALX1 (Homo sapiens, UniProt Q15699 118-204).
Sequence of ALX1 (Homo sapiens, UniProt Q15699 118-204) (Q15699 118-204): as the sequence (Q15699 118-204 L144V) above, with V27L counted along it
The target in experiment [18] is ALX3 (Homo sapiens, UniProt O95076 139-225, N203S).
Sequence of ALX3 (Homo sapiens, UniProt O95076 139-225, N203S) (O95076 139-225 N203S): as the sequence (O95076 139-225 N203Q) above, with Q65S counted along it

Sequence of ALX4 (Q9H161 200-286 Q225E): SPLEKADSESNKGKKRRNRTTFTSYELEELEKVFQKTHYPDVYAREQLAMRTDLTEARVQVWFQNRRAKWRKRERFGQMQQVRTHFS
Sequence of HESX1 (Homo sapiens, UniProt Q9UBX0 95-180, R165K) (Q9UBX0 95-180 R165K): as the sequence (Q9UBX0 95-180 R109Q) above, with Q15R, R71K counted along it
Sequence of PROP1 (Homo sapiens, UniProt O75360 56-141, F88S) (O75360 56-141 F88S): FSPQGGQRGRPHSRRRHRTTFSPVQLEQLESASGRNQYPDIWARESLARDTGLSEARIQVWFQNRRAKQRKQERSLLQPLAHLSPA
Sequence of HESX1 (Homo sapiens, UniProt Q9UBX0 95-180, P111T) (Q9UBX0 95-180 P111T): as the sequence (Q9UBX0 95-180 R109Q) above, with Q15R, P17T counted along it
Sequence of HESX1 (Homo sapiens, UniProt Q9UBX0 95-180) (Q9UBX0 95-180): as the sequence (Q9UBX0 95-180 R109Q) above, with Q15R counted along it
Sequence of ALX3 (Homo sapiens, UniProt O95076 139-225) (O95076 139-225): as the sequence (O95076 139-225 N203Q) above, with Q65N counted along it
Sequence of HESX1 (Homo sapiens, UniProt Q9UBX0 95-180, F115L) (Q9UBX0 95-180 F115L): as the sequence (Q9UBX0 95-180 R109Q) above, with Q15R, F21L counted along it
Sequence of SHOX (Homo sapiens, UniProt O15266 103-189) (O15266 103-189): as the sequence (O15266 103-189 R173C) above, with C71R counted along it
Sequence of ALX1 (Homo sapiens, UniProt Q15699 118-204, L144R) (Q15699 118-204 L144R): as the sequence (Q15699 118-204 L144V) above, with V27R counted along it
Sequence of PROP1 (Homo sapiens, UniProt O75360 56-141, R99H) (O75360 56-141 R99H): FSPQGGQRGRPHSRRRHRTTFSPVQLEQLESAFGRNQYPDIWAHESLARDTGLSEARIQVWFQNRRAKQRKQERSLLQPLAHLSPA

On to CAATTAGC, for which the binding signal with HESX1 [1] was 13.2 upbm affinity estimate (log intensity, higher = more binding, comparable within an allelic series); in the experiment with SHOX [2] it was 12.7 upbm affinity estimate (log intensity, higher = more binding, comparable within an allelic series); with ALX4, 13.5 upbm affinity estimate (log intensity, higher = more binding, comparable within an allelic series); with HESX1 [3], 13.3 upbm affinity estimate (log intensity, higher = more binding, comparable within an allelic series); with MSX2, 13.1 upbm affinity estimate (log intensity, higher = more binding, comparable within an allelic series); with ALX1 [4], 11.9 upbm affinity estimate (log intensity, higher = more binding, comparable within an allelic series). Further, the binding signal is 8.26 upbm affinity estimate (log intensity, higher = more binding, comparable within an allelic series) with ALX3 [5]; 9.99 upbm affinity estimate (log intensity, higher = more binding, comparable within an allelic series) in the experiment with SHOX [6]; 11.5 upbm affinity estimate (log intensity, higher = more binding, comparable within an allelic series) in the experiment with ALX1 [7]; 12.6 upbm affinity estimate (log intensity, higher = more binding, comparable within an allelic series) with ALX3 [8]; 11.8 upbm affinity estimate (log intensity, higher = more binding, comparable within an allelic series) in the experiment with PROP1 [9]; 9.79 upbm affinity estimate (log intensity, higher = more binding, comparable within an allelic series) with HESX1 [10]. In addition, the binding signal in the experiment with PROP1 [11] is 11.9 upbm affinity estimate (log intensity, higher = more binding, comparable within an allelic series); with ALX3 [12], 10.7 upbm affinity estimate (log intensity, higher = more binding, comparable within an allelic series); with HESX1 [13] it was 11.7 upbm affinity estimate (log intensity, higher = more binding, comparable within an allelic series); with ALX3 [14], 10.1 upbm affinity estimate (log intensity, higher = more binding, comparable within an allelic series); in the experiment with PROP1 [15], 7.57 upbm affinity estimate (log intensity, higher = more binding, comparable within an allelic series); with HESX1 [16], 7.74 upbm affinity estimate (log intensity, higher = more binding, comparable within an allelic series). For the same sequence, the binding signal with ALX1 [17] is 12.8 upbm affinity estimate (log intensity, higher = more binding, comparable within an allelic series); in the experiment with ALX3 [18] it was 8.45 upbm affinity estimate (log intensity, higher = more binding, comparable within an allelic series).

On to TAATTAGA, for which the binding signal in the experiment with HESX1 [1] is 13.5 upbm affinity estimate (log intensity, higher = more binding, comparable within an allelic series); with SHOX [2] it was 13.1 upbm affinity estimate (log intensity, higher = more binding, comparable within an allelic series); with ALX4, 14.2 upbm affinity estimate (log intensity, higher = more binding, comparable within an allelic series); with HESX1 [3], 13.5 upbm affinity estimate (log intensity, higher = more binding, comparable within an allelic series); with MSX2, 13.2 upbm affinity estimate (log intensity, higher = more binding, comparable within an allelic series); with ALX1 [4], 12.3 upbm affinity estimate (log intensity, higher = more binding, comparable within an allelic series). Besides, the binding signal with ALX3 [5] was 8.56 upbm affinity estimate (log intensity, higher = more binding, comparable within an allelic series); with SHOX [6], 10.5 upbm affinity estimate (log intensity, higher = more binding, comparable within an allelic series); with ALX1 [7] it was 12 upbm affinity estimate (log intensity, higher = more binding, comparable within an allelic series); with ALX3 [8], 12.9 upbm affinity estimate (log intensity, higher = more binding, comparable within an allelic series); with PROP1 [9], 12.2 upbm affinity estimate (log intensity, higher = more binding, comparable within an allelic series); in the experiment with HESX1 [10] it was 10 upbm affinity estimate (log intensity, higher = more binding, comparable within an allelic series). Moreover, the binding signal in the experiment with PROP1 [11] is 12.2 upbm affinity estimate (log intensity, higher = more binding, comparable within an allelic series); in the experiment with ALX3 [12], 11.3 upbm affinity estimate (log intensity, higher = more binding, comparable within an allelic series); with HESX1 [13] it was 12.1 upbm affinity estimate (log intensity, higher = more binding, comparable within an allelic series); with ALX3 [14] it was 10.9 upbm affinity estimate (log intensity, higher = more binding, comparable within an allelic series); with PROP1 [15], 8.08 upbm affinity estimate (log intensity, higher = more binding, comparable within an allelic series); in the experiment with HESX1 [16], 8.35 upbm affinity estimate (log intensity, higher = more binding, comparable within an allelic series). The binding signal with ALX1 [17] is 13 upbm affinity estimate (log intensity, higher = more binding, comparable within an allelic series); in the experiment with ALX3 [18], 8.71 upbm affinity estimate (log intensity, higher = more binding, comparable within an allelic series).

For CCAGGTCC, the binding signal in the experiment with HESX1 [1] is 6.37 upbm affinity estimate (log intensity, higher = more binding, comparable within an allelic series); with HESX1 [3] it was 6.39 upbm affinity estimate (log intensity, higher = more binding, comparable within an allelic series); in the experiment with PROP1 [9], 6.63 upbm affinity estimate (log intensity, higher = more binding, comparable within an allelic series); in the experiment with HESX1 [10] it was 6.29 upbm affinity estimate (log intensity, higher = more binding, comparable within an allelic series); with PROP1 [11], 6.65 upbm affinity estimate (log intensity, higher = more binding, comparable within an allelic series); in the experiment with HESX1 [13] it was 6.38 upbm affinity estimate (log intensity, higher = more binding, comparable within an allelic series). Besides, the binding signal with PROP1 [15] is 6.38 upbm affinity estimate (log intensity, higher = more binding, comparable within an allelic series); with HESX1 [16] it was 6.42 upbm affinity estimate (log intensity, higher = more binding, comparable within an allelic series).

Regarding CTAATTAC, the binding signal with HESX1 [1] is 13.2 upbm affinity estimate (log intensity, higher = more binding, comparable within an allelic series); in the experiment with SHOX [2], 12.8 upbm affinity estimate (log intensity, higher = more binding, comparable within an allelic series); in the experiment with ALX4 it was 13.8 upbm affinity estimate (log intensity, higher = more binding, comparable within an allelic series); in the experiment with HESX1 [3], 13.2 upbm affinity estimate (log intensity, higher = more binding, comparable within an allelic series); with MSX2, 13.2 upbm affinity estimate (log intensity, higher = more binding, comparable within an allelic series); with ALX1 [4], 12.2 upbm affinity estimate (log intensity, higher = more binding, comparable within an allelic series). For the same sequence, the binding signal with ALX3 [5] was 8.37 upbm affinity estimate (log intensity, higher = more binding, comparable within an allelic series); in the experiment with SHOX [6], 10.1 upbm affinity estimate (log intensity, higher = more binding, comparable within an allelic series); with ALX1 [7], 11.8 upbm affinity estimate (log intensity, higher = more binding, comparable within an allelic series); with ALX3 [8] it was 12.9 upbm affinity estimate (log intensity, higher = more binding, comparable within an allelic series); in the experiment with PROP1 [9], 12 upbm affinity estimate (log intensity, higher = more binding, comparable within an allelic series); in the experiment with HESX1 [10], 9.51 upbm affinity estimate (log intensity, higher = more binding, comparable within an allelic series). Further, the binding signal in the experiment with PROP1 [11] was 12 upbm affinity estimate (log intensity, higher = more binding, comparable within an allelic series); in the experiment with ALX3 [12] it was 11 upbm affinity estimate (log intensity, higher = more binding, comparable within an allelic series); with HESX1 [13], 11.8 upbm affinity estimate (log intensity, higher = more binding, comparable within an allelic series); with ALX3 [14], 10.5 upbm affinity estimate (log intensity, higher = more binding, comparable within an allelic series); with PROP1 [15], 7.85 upbm affinity estimate (log intensity, higher = more binding, comparable within an allelic series); in the experiment with HESX1 [16], 7.95 upbm affinity estimate (log intensity, higher = more binding, comparable within an allelic series). Further, the binding signal is 12.9 upbm affinity estimate (log intensity, higher = more binding, comparable within an allelic series) with ALX1 [17] and 8.5 upbm affinity estimate (log intensity, higher = more binding, comparable within an allelic series) with ALX3 [18].

On to CAATTAAC, for which the binding signal with HESX1 [1] was 13.1 upbm affinity estimate (log intensity, higher = more binding, comparable within an allelic series); in the experiment with SHOX [2] it was 12.1 upbm affinity estimate (log intensity, higher = more binding, comparable within an allelic series); with ALX4 it was 13.5 upbm affinity estimate (log intensity, higher = more binding, comparable within an allelic series); in the experiment with HESX1 [3] it was 13.1 upbm affinity estimate (log intensity, higher = more binding, comparable within an allelic series); in the experiment with MSX2, 13.1 upbm affinity estimate (log intensity, higher = more binding, comparable within an allelic series); with ALX1 [4], 11.8 upbm affinity estimate (log intensity, higher = more binding, comparable within an allelic series). The binding signal is 8.37 upbm affinity estimate (log intensity, higher = more binding, comparable within an allelic series) in the experiment with ALX3 [5]; 9.74 upbm affinity estimate (log intensity, higher = more binding, comparable within an allelic series) in the experiment with SHOX [6]; 11.5 upbm affinity estimate (log intensity, higher = more binding, comparable within an allelic series) with ALX1 [7]; 12.7 upbm affinity estimate (log intensity, higher = more binding, comparable within an allelic series) with ALX3 [8]; 11.6 upbm affinity estimate (log intensity, higher = more binding, comparable within an allelic series) in the experiment with PROP1 [9]; 9.81 upbm affinity estimate (log intensity, higher = more binding, comparable within an allelic series) in the experiment with HESX1 [10]. The binding signal was 11.8 upbm affinity estimate (log intensity, higher = more binding, comparable within an allelic series) with PROP1 [11]; 10.8 upbm affinity estimate (log intensity, higher = more binding, comparable within an allelic series) with ALX3 [12]; 11.7 upbm affinity estimate (log intensity, higher = more binding, comparable within an allelic series) with HESX1 [13]; 10.3 upbm affinity estimate (log intensity, higher = more binding, comparable within an allelic series) with ALX3 [14]; 7.68 upbm affinity estimate (log intensity, higher = more binding, comparable within an allelic series) with PROP1 [15]; 7.95 upbm affinity estimate (log intensity, higher = more binding, comparable within an allelic series) in the experiment with HESX1 [16]. The binding signal was 12.5 upbm affinity estimate (log intensity, higher = more binding, comparable within an allelic series) with ALX1 [17] and 8.57 upbm affinity estimate (log intensity, higher = more binding, comparable within an allelic series) with ALX3 [18].
